Here are results for 20 compounds from PubChem BioAssay AID1259245 (Vanderbilt High Throughput Screening Facility, 2017).

Screen size: about 40,000 compounds; about 1,400 (3.5%) were called active.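 How the source made its calls: active means any of four per-well response measures lying three or more SD from its plate-wide compound average, in either direction; inactive means the rest, inconclusive results apart.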 Shown is part of a subset that was picked to be rich in actives.

The target of this experiment is Voltage-dependent calcium channel gamma-2 subunit (Mus musculus) + Glutamate receptor 2 (Rattus norvegicus) (UniProt O88602+P19491). The experiment is described as follows: AMPAR-TARP gamma-2 complex positive or negative modulation – cell-based, membrane potential dye, primary screen (AID 1259245). The following applies: HEK293 GluA2+stargazin, membrane potential dye (FDSS), glutamate EC50, at 30 µM, hits were called plate by plate, in both directions; compound max-min signal: compound-alone response (agonism); glutamate slope, % of max: measured here: glutamate response slope, % max.
Chain of Voltage-dependent calcium channel gamma-2 subunit (Mus musculus) + Glutamate receptor 2 (Rattus norvegicus) (O88602 whole entry, looked up): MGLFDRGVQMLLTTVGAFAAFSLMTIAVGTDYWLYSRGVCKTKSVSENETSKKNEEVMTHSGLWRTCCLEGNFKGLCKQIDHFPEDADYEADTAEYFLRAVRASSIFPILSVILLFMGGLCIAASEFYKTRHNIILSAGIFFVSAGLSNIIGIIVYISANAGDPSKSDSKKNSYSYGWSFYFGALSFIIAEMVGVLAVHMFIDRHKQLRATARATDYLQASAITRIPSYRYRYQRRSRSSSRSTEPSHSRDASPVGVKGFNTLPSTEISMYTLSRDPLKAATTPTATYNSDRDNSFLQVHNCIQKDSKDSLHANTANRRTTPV
Chain of Voltage-dependent calcium channel gamma-2 subunit (Mus musculus) + Glutamate receptor 2 (Rattus norvegicus) (P19491 whole entry, looked up): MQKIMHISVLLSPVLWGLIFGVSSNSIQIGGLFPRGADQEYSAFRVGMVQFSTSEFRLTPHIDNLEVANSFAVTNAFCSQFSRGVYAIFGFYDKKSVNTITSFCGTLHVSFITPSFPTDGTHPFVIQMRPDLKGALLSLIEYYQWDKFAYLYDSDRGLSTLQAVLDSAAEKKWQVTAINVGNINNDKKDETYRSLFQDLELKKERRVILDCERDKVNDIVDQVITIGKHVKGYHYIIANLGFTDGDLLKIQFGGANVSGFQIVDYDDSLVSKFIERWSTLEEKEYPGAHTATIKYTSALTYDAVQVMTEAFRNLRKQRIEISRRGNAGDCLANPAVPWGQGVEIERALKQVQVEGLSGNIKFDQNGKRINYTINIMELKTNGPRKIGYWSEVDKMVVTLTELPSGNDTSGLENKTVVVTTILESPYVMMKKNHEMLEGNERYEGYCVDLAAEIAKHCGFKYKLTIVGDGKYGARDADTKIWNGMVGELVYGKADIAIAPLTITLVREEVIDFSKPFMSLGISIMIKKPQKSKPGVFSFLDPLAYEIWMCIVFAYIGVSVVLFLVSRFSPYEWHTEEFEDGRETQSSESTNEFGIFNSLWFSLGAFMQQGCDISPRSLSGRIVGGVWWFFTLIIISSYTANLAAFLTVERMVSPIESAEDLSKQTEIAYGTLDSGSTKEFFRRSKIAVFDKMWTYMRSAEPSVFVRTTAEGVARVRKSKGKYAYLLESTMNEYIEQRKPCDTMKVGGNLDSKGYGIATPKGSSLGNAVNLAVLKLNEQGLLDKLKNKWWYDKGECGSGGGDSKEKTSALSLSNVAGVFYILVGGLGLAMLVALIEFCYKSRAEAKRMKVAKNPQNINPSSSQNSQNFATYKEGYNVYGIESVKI
For the compound `O=C(NCc1ccccc1)N1CCN(c2ccc(-c3ccncc3)nn2)CC1`, the compound max-min signal amounted to 0.115; the glutamate response, % of max was 17.8% (inactive); the glutamate slope, % of max stood at 40.4%.

Take `COc1ccc(CCS(=O)(=O)Nc2ccc3c(c2)N(C(C)=O)CC3)cc1`: the compound max-min signal was determined as 0.0917; the glutamate response, % of max is 25.2% (inactive); the glutamate slope, % of max turned out to be 47.2%.

Regarding `COc1ccc(C(CNC(=O)c2ccccc2Cl)N2CCOCC2)cc1` (stereo not given), the compound max-min signal came to 0.07; the glutamate response, % of max is 35.7% (active); the glutamate slope, % of max was found to be 45.9%.

For `O=C(Nc1onc2c1CCCC2)c1nc(-c2cnccn2)no1`, the compound max-min signal stood at 0.128; the glutamate response, % of max is 29.1% (inactive); the glutamate slope, % of max came out at 62.8%.

On to `O=C(/C=C/c1ccccc1)Nc1ccc(CC(=O)N2CCCC2)cc1`, for which the compound max-min signal amounted to 0.119; the glutamate response, % of max was 31.3% (inactive); the glutamate slope, % of max was 65.4%.

For the compound `COc1ccc(NC(=O)C(=O)Nc2cc([N+](=O)[O-])ccc2C)cc1OC`, the compound max-min signal amounted to 0.325; the glutamate response, % of max was 62.6% (active); the glutamate slope, % of max came out at 80.6%.

`COc1ccc(NC(C)=O)cc1NC(=O)CCCn1nc(-c2ccccc2)ccc1=O`: the compound max-min signal worked out at 0.08; the glutamate response, % of max is 33.8% (inactive); the glutamate slope, % of max worked out at 52.7%.

Regarding `CCOc1ccccc1NC(=O)CSc1cc(N2CCC(C(=O)NC3CC3)CC2)ncn1`, the compound max-min signal amounted to 0.107; the glutamate response, % of max is 24% (inactive); the glutamate slope, % of max worked out at 50.5%.

Regarding `Cn1nnc2c(N(CCc3ccccc3)Cc3ccccc3)ncnc21`, the compound max-min signal amounted to 0.0947; the glutamate response, % of max is 34% (inactive); the glutamate slope, % of max was determined as 57.6%.

Regarding `CCNC(=O)CSc1nc(-c2ccccc2)c(NC(=O)CC2CCCC2)s1`, the compound max-min signal was determined as 0.0584; the glutamate response, % of max is 31.3% (inactive); the glutamate slope, % of max was found to be 44.8%.

Take `O=c1ccc2cc(S(=O)(=O)Nc3cc(Cl)ccc3O)ccc2o1`: the compound max-min signal is 0.209; the glutamate response, % of max is 16.4% (active); the glutamate slope, % of max was found to be 35.5%.

For the compound `Cc1ccc([N+](=O)[O-])cc1NC(=O)C(=O)NCC(c1cccs1)N(C)C` (stereo not given), the compound max-min signal stood at 0.155; the glutamate response, % of max was 57.6% (inactive); the glutamate slope, % of max worked out at 83.7%.

As to `CCS(=O)(=O)N1CCCc2ccc(NS(=O)(=O)c3cc(Cl)ccc3OC)cc21`, the compound max-min signal stood at 0.119; the glutamate response, % of max is 44.4% (inactive); the glutamate slope, % of max is 80.9%.

As for `COc1cccc(CNC(=O)C(=O)Nc2cc([N+](=O)[O-])ccc2C)c1`, the compound max-min signal turned out to be 0.135; the glutamate response, % of max is 41.7% (inactive); the glutamate slope, % of max was 61.5%.

On to `Cc1cc(N(C)C)nc(-n2cc([N+](=O)[O-])cn2)n1`, for which the compound max-min signal amounted to 0.178; the glutamate response, % of max was 35.4% (active); the glutamate slope, % of max was 63.4%.

For `COC(=O)c1cc(OC)c(OC)cc1NC(=O)c1cc(C)oc1C`, the compound max-min signal turned out to be 0.112; the glutamate response, % of max was 34.9% (inactive); the glutamate slope, % of max stood at 55.7%.

As for `Cc1nc2ccccc2c(=O)n1-c1cccc(NC(=O)CCC2CCCCC2)c1`, the compound max-min signal is 0.0678; the glutamate response, % of max is 11% (inactive); the glutamate slope, % of max is 28.2%.

For the compound `COCCNC(=O)c1ccc(Oc2c(C)oc3cc(OC)ccc3c2=O)cc1`, the compound max-min signal is 0.0907; the glutamate response, % of max is 9.44% (inactive); the glutamate slope, % of max came out at 21.9%.

As for `CC(C)c1ccccc1NC(=O)Cc1csc(NC(=O)c2ccc(=O)[nH]c2)n1`, the compound max-min signal was 0.062; the glutamate response, % of max is 20.3% (inactive); the glutamate slope, % of max amounted to 41.8%.

With `Cc1ccc(CN2C(=O)NC3(CCN(C(=O)c4ccccc4F)CC3)C2=O)cc1`, the compound max-min signal is 0.0483; the glutamate response, % of max was 11.7% (inactive); the glutamate slope, % of max worked out at 23.5%.
